Bioassay records (PubChem BioAssay)
HIF-2a block: inhibitors of HIF-2a | AID 624352 | 786-0 RCC cells HIF-2a reporter, luciferase luminescence, overnight | 0.72% of 360,000 active | inhibition, % at 18.8 µM;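 active means inhibition of the luminescence signal of 40% or more relative to plate controls, in a single-dose primary screen at 18.75 µM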
Peg3 promoter: inhibitors of Peg3 promoter; HeLa PEG-Prom luciferase reporter, luminescence, overnight; inhibition, % at 20 µM; 1.7% of 360,000 active;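 active means inhibition of at least 50% at 20 µM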
CF NFkB inh: blocks PAF-induced NF-kB reporter in cystic fibrosis cells; 0.86% of 360,000 active; KKLEB NF-kB-GFP reporter, GFP fluorescence overnight; inhibition, % at 5 µM;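 active means at least 50% inhibition at 5 µM, scaled per plate between neutral and stimulator controls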;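 further: PAF is a Pseudomonas aeruginosa culture filtrate used as stimulus; plate controls were PAF-stimulated DMSO wells for no effect and unstimulated DMSO wells for full effect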
KKLEB tox: CF airway cell cytotoxicity counter-screen; KKLEB CF airway cells viability, ATPlite luminescence, overnight; hits give low values; cells stimulated with P. aeruginosa culture filtrate; activity change (cytotoxicity), % at 5 µM; 0.36% of 360,000 active; AID 602141;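 active means corrected activity change at or below -50% at 5 µM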
MITF TRPM1 inh: inhibitors of MITF-driven TRPM1 promoter in melanoma cells. inhibition, % at 12.5 µM. 0.83% of 330,000 active. SK-MEL-5 TRPM1 promoter luciferase, 24 h. AID 488899;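 active means mean inhibition across replicates of 60% or more, whatever share of single replicates reaches that level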
Shn3 3UTR inh: Schnurri-3 reporter inhibition in Clone20 osteoblasts; Clone20 osteoblast Shn3 3'UTR firefly luciferase, 24 h; inhibition, % at 12.5 µM; 0.52% of 360,000 active; AID 588674;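 active means mean inhibition of at least 75% with every replicate also reaching 75%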;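 further: 0% = median of neutral control wells and 100% = pilot-screen positive control compound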
CF NFkB inh conf: CF NF-kB inhibition confirmation, single concentration | shares compounds with CF NFkB inh | KKLEB CF airway cells, PAF-induced NF-kB-GFP fluorescence, overnight | inhibition, % at 5 µM | 64% of 1,300 active; in the data active means inhibition above about 40%;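 further: stimulus PAF is a Pseudomonas aeruginosa filtrate and not platelet activating factor; plate controls were DMSO wells with stimulus for no effect and unstimulated DMSO wells for full effect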
An asterisk follows results filed as active. Rows were chosen to be rich in hits. Some 2.7% of all compounds tested hit in one or more screens of this group.

What do the screens show for `CC1(C)O[C@@H]2C[C@H]3[C@@H]4C[C@H](F)C5=CC(=O)CC[C@]5(C)[C@H]4[C@@H](O)C[C@]3(C)[C@]2(C(=O)CO)O1`?
HIF-2a block: 27; Peg3 promoter: -8; CF NFkB inh: 74*; KKLEB tox: -14; MITF TRPM1 inh: -19; Shn3 3UTR inh: 8; CF NFkB inh conf: 17

How did CC1(C)OC2CC3C4CC(F)C5=CC(=O)C=CC5(C)C4(F)C(O)CC3(C)C2(C(=O)CO)O1 (centres undefined) do in these assays?
HIF-2a block: 14; Peg3 promoter: -7; CF NFkB inh: 75*; KKLEB tox: 40; MITF TRPM1 inh: -13; Shn3 3UTR inh: 6; CF NFkB inh conf: 21

Results for COc1nc(-c2ccc(C)cc2)ccc1-c1noc(-c2cccnc2)n1 ?
HIF-2a block: -6; Peg3 promoter: -14; CF NFkB inh: 53*; KKLEB tox: -32; MITF TRPM1 inh: 4; Shn3 3UTR inh: 11; CF NFkB inh conf: 19

What do the screens show for `CC(NS(=O)(=O)c1ccc2c(c1)c(=O)n(C)c(=O)n2C)C(=O)NC1CCCCC1` (centres undefined)?
HIF-2a block: 7; Peg3 promoter: 3; CF NFkB inh: -1; KKLEB tox: -1; MITF TRPM1 inh: 7; Shn3 3UTR inh: 1

How did COc1cc(C2c3cc4c(cc3C3OC(=O)C2C3CO)OCO4)cc(OC)c1OC (centres undefined) do in these assays?
HIF-2a block: 24; Peg3 promoter: -1; CF NFkB inh: 53*; KKLEB tox: -37; Shn3 3UTR inh: 16; CF NFkB inh conf: 75*

Results for CC[C@@]1(c2cccc(C)c2)C(=O)N(C(=O)OC)N1C(=O)OC ?
HIF-2a block: 19; Peg3 promoter: 17; CF NFkB inh: 54*; KKLEB tox: -25; MITF TRPM1 inh: 46; Shn3 3UTR inh: -11; CF NFkB inh conf: 22

What do the screens show for `CN(C(=O)COc1ccc([N+](=O)[O-])cc1)C1CCS(=O)(=O)C1` (centres undefined)?
HIF-2a block: 9; Peg3 promoter: -4; CF NFkB inh: -11; KKLEB tox: -9; MITF TRPM1 inh: -2; Shn3 3UTR inh: -15

How did COc1ccc(NC(=O)CN(C)C(=O)c2ccc(-c3ccccc3Cl)o2)cc1 do in these assays?
HIF-2a block: -129; Peg3 promoter: -112; CF NFkB inh: 3; KKLEB tox: 4; MITF TRPM1 inh: -17; Shn3 3UTR inh: -27

Results for CCOc1cc(Br)c(Br)c(C=Nc2ccc(NC(C)=O)cc2)c1O ?
HIF-2a block: 28; Peg3 promoter: 32; CF NFkB inh: 69*; KKLEB tox: -1; MITF TRPM1 inh: 8; Shn3 3UTR inh: -21; CF NFkB inh conf: 61*

What do the screens show for `Clc1ccccc1C1=Nn2c(nnc2-c2ccncc2)SC1`?
HIF-2a block: 2; Peg3 promoter: 2; CF NFkB inh: 78*; KKLEB tox: -11; MITF TRPM1 inh: -18; Shn3 3UTR inh: 0; CF NFkB inh conf: 94*

How did COc1ccc(C(=O)OCC(=O)N2CCCCCC2)cc1S(=O)(=O)N1CCOCC1 do in these assays?
HIF-2a block: 4; Peg3 promoter: -4; CF NFkB inh: 0; KKLEB tox: 6; MITF TRPM1 inh: 2; Shn3 3UTR inh: -27

What do the screens show for `Oc1ccc(Br)cc1-c1nc2cnccn2c1NC1CCCC1`?
HIF-2a block: 21; Peg3 promoter: 12; CF NFkB inh: 80*; KKLEB tox: -26; MITF TRPM1 inh: -7; Shn3 3UTR inh: 32; CF NFkB inh conf: 90*

What do the screens show for `O=C(Nc1ccc2c(c1)OCCO2)c1cc(-c2ccccn2)nc2ccc(Br)cc12`?
HIF-2a block: 7; Peg3 promoter: 9; CF NFkB inh: 62*; KKLEB tox: -32; MITF TRPM1 inh: 10; Shn3 3UTR inh: 23; CF NFkB inh conf: 56*

How did COC(=O)c1ccc(CSc2ccccc2NC(=S)Nc2cccc(C(F)(F)F)c2)o1 do in these assays?
HIF-2a block: -220; Peg3 promoter: -62; CF NFkB inh: 2; KKLEB tox: 4; Shn3 3UTR inh: -35

Results for CCOC(=O)C1CCN(c2cc3c(cc2NC(=O)c2ccc(OC)c(OC)c2)n(C)c(=O)n3C)CC1 ?
HIF-2a block: -9; Peg3 promoter: 45; CF NFkB inh: 54*; KKLEB tox: 9; MITF TRPM1 inh: 5; Shn3 3UTR inh: 15; CF NFkB inh conf: 23

Results for O=S(=O)(Nc1ccc(N2CCOCC2)cc1)c1c(F)cc(F)cc1Br ?
HIF-2a block: 6; Peg3 promoter: -15; CF NFkB inh: -4; KKLEB tox: -5; MITF TRPM1 inh: 0; Shn3 3UTR inh: 8
